32 molecules from the supplement of paper PMC3484114 can be followed below.

± gives the standard deviation.

The test has as its system OVCAR-3-derived ovarian cancer stem-like cells (spheroids). The experiment in a line: cell growth relative to untreated control; higher = more growth (less inhibition). As to conditions: 2.29 µM; 96 h. The essentials: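 Viability of stem-like cells from OVCAR-3 spheroids was assessed with TOX8 resazurin fluorescence at ex 560/em 590 nm. The cells had been trypsin-dissociated, seeded at 50,000 cells/mL in stem cell medium in ultra-low attachment 96-well plates and preincubated 24 h, then treated with compounds at 2.29 uM for 96 h at 37°C, 5% CO2, in 4 replicate wells, with fluorescence read after 4 h. Results were converted to percent growth against untreated wells after blank subtraction and Grubbs outlier removal.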
As to `NCCCNCCSP(=O)(O)O`, the cell growth is 99.4 ± 12%.
Regarding `Fc1cccc(F)c1C1SCc2nc3ccccc3n21` (configuration not stated), the cell growth stood at 78.4 ± 9.6%.
With `C/C(=N\N=C(/[Se])N1CC2CCC(CC2)C1)c1ccccn1` the figure was 7.7 ± 2.4%; with `NP(=O)(Oc1c2occc2cc2ccc(=O)oc12)N(CCCl)CCCl` (configuration not stated), 72.2 ± 18%; with `COc1cccc2c1cc([N+](=O)[O-])c1c(C(=O)O)cc3c(c12)OCO3`, 95.5 ± 14%.
Regarding `Cc1cc(N(CCCl)CCCl)ccc1/C=N/NC(=O)Cc1cc(=O)oc2cc(O)ccc12`, the cell growth stood at 113 ± 53%.
Under `CC12CCC3C(CCC4CC(OC(=O)Cc5ccc(N(CCCl)CCCl)cc5)CCC43C)C1CCC(=O)N2` (configuration not stated) stands 52.8 ± 15%.
`CC1=C[C@H]2O[C@@H]3[C@H](O)[C@@H](O)[C@@](C)([C@@]2(CO)CC1)[C@]31CO1` gave a cell growth of 36 ± 10%.
For the molecule `COc1cc2c(cc1O)N=CC1CCC(O)N1C2=O` (configuration not stated), the cell growth was 93.8 ± 20%.
On to `COC1CC(OC2CCC3(C=O)C4CCC5(C)C(C6=CC(=O)OC6)CCC5(O)C4CCC3(O)C2)OC(C)C1OC1OC(CO)C(O)C(O)C1O` (configuration not stated), for which the cell growth turned out to be 8.05 ± 3.3%.
Regarding `O=C1C=C2C=CC3CC2(O1)C1CCCCN31` (configuration not stated), the cell growth amounted to 49.8 ± 9.5%.
Molecule `CC1=CC23C(COC(=O)C24CO4)C(C(=O)O)=CC3C1C.NCc1ccccc1` (configuration not stated) returned a cell growth of 74.5 ± 29%.
Consider `[O-][Cl+3]([O-])([O-])[O-].c1ccc(-c2csc3c4ccccc4c4ccccc4[n+]23)cc1`, for which the cell growth turned out to be 45.5 ± 12%.
With `COC1CC(O[C@H]2CC[C@]3(C=O)[C@H]4CC[C@]5(C)[C@@H](C6=CC(=O)OC6)CC[C@]5(O)[C@@H]4CC[C@]3(O)C2)OC(C)C1O` (some centres not stated) the figure was 52.2 ± 16%; with `CCOC(OCC)C(CC)[Se]c1ccccc1[N+](=O)[O-]` (configuration not stated), 120 ± 21%; with `O=C1N[C@@H]2C(=C[C@H](O)[C@@H](O)[C@H]2O)c2cc3c(c(O)c21)OCO3`, 111 ± 17%.
For `O=[N+]([O-])[O-].O=[N+]([O-])[O-].O=[N+]([O-])[O-].[Ga+3]`, the cell growth turned out to be 120 ± 11%.
Turning to `NC(=O)OCc1c(O)c2c(c(O)c1COC(N)=O)C(=O)C=CC2=O`, the cell growth was 95.9 ± 14%.
Take `CC(=O)O[C@@H]1C[C@H]2O[C@@H]3C=C(C)CC[C@]3(C)[C@]1(C)[C@]21CO1`: the cell growth is 48.5 ± 11%.
With `O=C([O][Hg][CH2]C1COC([CH2][Hg][O]C(=O)c2ccccc2)CO1)c1ccccc1` (configuration not stated) the figure was 69.9 ± 76%; with `C[C@@H]1CCOC(=O)/C=C/C=C\C(=O)O[C@@H]2C[C@H]3O[C@@H]4[C@@H]5O[C@]5(C)[C@H](O)C[C@]4(COC(=O)[C@H]1O)[C@]2(C)[C@@]31CO1`, 13.4 ± 5.4%.
In the case of `O=[Se](O)O.[Na+]`, the cell growth is 112 ± 29%.
With `COc1ccc(C2C=C(c3ccc4c(c3)OCO4)Oc3c2c(=O)oc2ccccc32)cc1OC` (configuration not stated) the figure was 56.4 ± 40%.
Turning to `C1COCCN1.S=C(S)N1CCOCC1`, the cell growth is 63.4 ± 11%.
As for `[O-][n+]1ccccc1[S-].[O-][n+]1ccccc1[S-].[Zn+2]`, the cell growth worked out at 95.8 ± 7.8%.
Under `CCOC(=O)NC1=C(N2CC2)C(=O)C(NC(=O)OCC)=C(N2CC2)C1=O` stands 50.1 ± 9.1%; under `CCC[CH2][Sn]1([CH2]CCC)[S]CC[N]1S(=O)(=O)c1ccc(C)cc1`, 36.9 ± 13%; under `CO[C@@H](/C(C)=C/C=C/C(C)=C/c1coc(C)n1)[C@@H](C)[C@@H]1C[C@H](O)[C@@]2(C)O[C@@H]2/C=C/[C@@H](C)[C@H]2C[C@H](CC(=O)O2)C[C@@H]2O[C@H]2C(=O)O1`, 40.6 ± 7.4%.
Regarding `[Cl][Hg][c]1ccc2ccccc2c1`, the cell growth turned out to be 62.6 ± 8.8%.
As to `CC12C(=O)OC(=O)C1(C)C1CCC2O1` (configuration not stated), the cell growth turned out to be 91 ± 14%.
Molecule `Cc1c(N)nc([C@H](CC(N)=O)NC[C@H](N)C(N)=O)nc1C(=O)N[C@H](C(=O)N[C@H](C)[C@@H](O)[C@H](C)C(=O)N[C@H](C(=O)NCCc1nc(-c2nc(C(=O)NCCC[S+](C)C)cs2)cs1)[C@@H](C)O)[C@@H](OC1OC(CO)C(O)C(O)C1OC1OC(CO)C(O)C(OC(N)=O)C1O)c1cnc[nH]1` (some centres not stated) yielded a cell growth of 53 ± 10%.
Under `CO[C@H]1[C@@H](O)[C@@H](C)O[C@H](O[C@H]2[C@H](Oc3cccc4c(O)c5c(=O)oc6ccc(C)c7c(=O)oc(c34)c5c67)O[C@H](C)[C@H](O)[C@@H]2O)[C@@H]1O` stands 67.4 ± 17%.
